UBC13 inh – blocks human UBC13 polyubiquitin chain formation. P61088. TR-FRET. AID 485273. inhibition, % at 20 µM. actives 0.47% (n = 330,000); in the data active = inhibition above about 45%, passing the limit was not always enough; inconclusive = no clear call, values can overlap the other calls
Target sequence (P61088 whole entry, looked up): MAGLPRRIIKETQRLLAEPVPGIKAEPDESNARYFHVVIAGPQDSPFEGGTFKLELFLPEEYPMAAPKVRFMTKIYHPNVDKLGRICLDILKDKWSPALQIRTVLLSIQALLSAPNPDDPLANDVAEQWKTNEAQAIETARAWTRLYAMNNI
MEKK3 PB1 HTS – modulators (inhibitors or enhancers) of MEK5 binding to human MEKK3 PB1 domain; AID 1529; actives 1.4% (n = 290,000); bead-based flow cytometry, Alexa488-MEK5 binding to MEKK3; actives lie on both sides; 0 = blocked by unlabeled MEK5, 100 = vehicle; Q99759; binding response (% of control), % at 10 µM;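 active = binding response more than 3 SD above or below the average of its plate-row segment, actives on both sides; inconclusive = wells at one plate position flagged as instrument error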;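 also: Alexa488 bead fluorescence after subtracting the streptavidin-only scavenger bead signal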
MEKK2 WT-MEK5 – raises or lowers MEK5 binding to wildtype human MEKK2 PB1 domain; actives 1.1% (n = 290,000); binding response (% of control), % at 10 µM; bead flow cytometry, Alexa488-MEK5 binding to MEKK2 WT; actives lie on both sides; Q9Y2U5; in the data active = binding response below about 67% or above about 130%; inconclusive = no clear call, values can overlap the other calls; inactive = in between
MEKK2 mut-MEK5 – signal of MEK5 binding to mutant human MEKK2 PB1 domain | bead flow cytometry, Alexa488-MEK5 binding to MEKK2 mutant | percent response, % at 10 µM | actives 0.35% (n = 290,000); in the data active = percent response above about 24%, passing the limit was not always enough
Casp3 counter – inhibits human caspase-3 in UBC13 counter-screen; actives 4% (n = 1,400); shares compounds with UBC13 inh; inhibition, % at 20 µM; AID 488856; Recombinant caspase-3, Caspase-Glo 3/7 luminescence, 60 min;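 active = mean inhibition across replicates above about 26%, limit read from the data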
Target sequence (P42574 whole entry, looked up): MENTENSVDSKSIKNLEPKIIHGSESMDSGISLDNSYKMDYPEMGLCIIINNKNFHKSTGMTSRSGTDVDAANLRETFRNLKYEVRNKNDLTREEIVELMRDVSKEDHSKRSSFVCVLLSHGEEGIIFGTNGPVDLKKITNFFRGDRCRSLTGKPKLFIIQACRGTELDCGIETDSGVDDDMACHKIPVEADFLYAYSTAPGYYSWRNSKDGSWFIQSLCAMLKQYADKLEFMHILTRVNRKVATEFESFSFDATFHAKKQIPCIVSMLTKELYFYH
UBC13 conf – confirmation of human UBC13 polyubiquitin inhibitors. shares compounds with UBC13 inh. UBC13 polyubiquitination, TR-FRET, biochemical. inhibition, % at 10 µM. actives 68% (n = 1,400); in the data active = inhibition above about 45%; inconclusive = no clear call, values can overlap the other calls
Large screens that a line does not name were inactive (follow-up assays come after a bar, where shown). Most compounds without a hit are left out; they make up all but 2.3% or so of the library.

O=C(CCN1C(=O)C2C3C=CC(C3)C2C1=O)N1CCN(c2ccc(F)cc2)CC1 (centres undefined)	none
CC1(C)Cc2c(sc(NC(=O)C(=O)NCCCN3CCOCC3)c2C(N)=O)CO1	UBC13 inh 83 | Casp3 counter inactive | UBC13 conf 106
CCN(CC1CCCN(CCc2cccc(F)c2)C1)C(=O)c1cc2ccccc2o1 (centres undefined)	none
O=C1C2C3C=CC(C4CC34)C2C(=O)N1CCCCN1CCN(c2ccc(F)cc2)CC1 (centres undefined)	UBC13 inh 54 (no result: MEKK3 PB1 HTS, MEKK2 WT-MEK5, MEKK2 mut-MEK5) | Casp3 counter inactive | UBC13 conf inactive
CCOc1ccc(NC(=O)CSc2nnc(-c3cc(C)[nH]n3)n2N)cc1	none
C(=N/n1c2ccccc2c2ccccc21)/c1ccco1	none
CCCC(C(=O)NC(C)(C)C)N(C(=O)c1snc(C(N)=O)c1N)c1ccc2c(c1)OCCO2 (centres undefined)	UBC13 inh 65 | Casp3 counter inactive | UBC13 conf 86
Cn1c(=O)c2c(ncn2Cc2ccc(Cl)c(Cl)c2)n(C)c1=O	UBC13 inh 85 | Casp3 counter inactive | UBC13 conf 88
CC[C@H](C)[C@@H](C(=O)NCCCCCCCCCCC(=O)N1CCNCC1)n1cc(CCCCN=C(N)N)nn1	UBC13 inh 49 (no result: MEKK3 PB1 HTS, MEKK2 WT-MEK5, MEKK2 mut-MEK5) | Casp3 counter inactive | UBC13 conf inactive
COc1ccc([N+](=O)[O-])cc1NC(=O)COC(C)=O	none
COc1ccnc2c1c(=O)n(Cc1ccc(F)cc1)c(=O)n2C	UBC13 inh 57 | Casp3 counter inactive | UBC13 conf 67
CC1(C(=O)Nc2c(F)c(F)c(F)c(F)c2F)CC1(Br)Br (centres undefined)	none
CC(C)(C)c1ccc(C(=O)N/C(=C\c2ccco2)C(=O)O)cc1	none
COc1ccccc1NC(=O)Nc1nc(C(C)(C)C)cs1	UBC13 inh 53 | Casp3 counter inactive | UBC13 conf 55
Cc1cc(C)c(CNC(=O)c2cc(C3CC3)nc3c2cnn3C(C)C)c(=O)[nH]1	none (no result: MEKK3 PB1 HTS, MEKK2 WT-MEK5, MEKK2 mut-MEK5)
COc1cccc(NC(=O)CSc2nc3ccccc3c(=O)n2CCCC(=O)NCCCN2CCOCC2)c1	UBC13 inh 61 | Casp3 counter inactive | UBC13 conf 79
C/C(=C\c1ccccc1)CN1CCC(C(=O)N2CCC(C)CC2)CC1	none
COc1ccc(NC(=O)CS(=O)CC(=O)Nc2cc(Cl)ccc2OC)cc1 (centres undefined)	UBC13 inh 54 | Casp3 counter inactive | UBC13 conf 53
CC1CCN(c2c(NCc3ccc(C(=O)N4CCN(C5CCCCC5)CC4)cc3)c(=O)c2=O)CC1	UBC13 inh 69 | Casp3 counter inactive | UBC13 conf 58
Cc1cc2nc(Cl)c(Cl)nc2cc1C	UBC13 inh 47 | Casp3 counter inactive | UBC13 conf inactive
CCOC(=O)c1cc(-c2ccccc2)nc2c1c(C)nn2-c1ccccn1	UBC13 inh 62 | Casp3 counter inactive | UBC13 conf inactive
CCOc1ccc(-c2nc(S(=O)(=O)c3ccccc3)c(NC)o2)cc1	UBC13 inh 47 | Casp3 counter inactive | UBC13 conf inactive
CC(C)Oc1ccc(Cl)cc1Nc1nc(NCCO)nc(N2CCCC2)n1	UBC13 inh 60 | Casp3 counter inactive | UBC13 conf inactive
COC(=O)[C@@]12CCCCN1[C@H](c1ccc(-c3cc(C(C)=O)cs3)c(OC)c1)[C@H]1C(=O)N(C)C(=O)[C@H]12	UBC13 inh 52 (no result: MEKK3 PB1 HTS, MEKK2 WT-MEK5, MEKK2 mut-MEK5) | Casp3 counter inactive | UBC13 conf inactive
Cc1cc(NC(=O)CSc2nc(C)c(C)c(=O)[nH]2)no1	none (no result: MEKK3 PB1 HTS, MEKK2 WT-MEK5, MEKK2 mut-MEK5)
CC(C)OCCCNc1nc2c(-c3ccccc3)nnn2c2ccccc12	UBC13 inh 46 | Casp3 counter inactive | UBC13 conf inactive
CN1CCN(C(=O)/C(=C\c2cccnc2)NC(=O)c2cccc(Br)c2)CC1	none
C=CCc1cccc(CNc2c(C)n(C)n(-c3ccccc3)c2=O)c1O	none
NCCCC[C@@H](C(=O)N1CCNCC1)n1cc(CN)nn1	UBC13 inh 60 (no result: MEKK3 PB1 HTS, MEKK2 WT-MEK5, MEKK2 mut-MEK5) | Casp3 counter inactive | UBC13 conf 47
O=C(Nc1ccc(S(=O)(=O)Nc2ncccn2)cc1)c1ccc(Cl)c([N+](=O)[O-])c1	none
Cc1ccc(-c2cc(-c3ccc4c(c3)OCO4)c(C#N)c(N)n2)o1	none
Oc1ccc2ccccc2c1CNc1ccccn1	UBC13 inh 56 | Casp3 counter inactive | UBC13 conf 49
CCOC(=O)C1CCN(C(=O)COc2ccc3c(c2)OCO3)CC1	none
COC(=O)C1=C(C)N(Cc2ccccc2)C(=NCC(C)C)N[C@H]1c1cccc(F)c1	UBC13 inh 51 (no result: MEKK3 PB1 HTS, MEKK2 WT-MEK5, MEKK2 mut-MEK5) | Casp3 counter inactive | UBC13 conf inactive
CCCc1ccc(OCc2ccc(C(=O)O)o2)c(OC)c1	none
CCN1C(=O)c2cccc3c(NS(=O)(=O)c4ccc(NC(C)=O)cc4)ccc1c23	none
CCC(=O)NC(c1cccs1)c1cc(Cl)c2ccccc2c1O (centres undefined)	UBC13 inh 49 (no result: MEKK3 PB1 HTS, MEKK2 WT-MEK5, MEKK2 mut-MEK5) | Casp3 counter inactive | UBC13 conf inactive
CCOc1ccc2oc(C(=O)NNC(=O)c3csc(N4CCOCC4)n3)c(C)c2c1	none
COC(=O)C1=C(C)N(Cc2ccccc2)C(=NCc2cccc(Cl)c2)N[C@H]1c1cccc(F)c1	UBC13 inh 72 (no result: MEKK3 PB1 HTS, MEKK2 WT-MEK5, MEKK2 mut-MEK5) | Casp3 counter inactive | UBC13 conf 86
CC(=O)NC(c1cccs1)c1cc(Cl)c2ccccc2c1O (centres undefined)	UBC13 inh 71 (no result: MEKK3 PB1 HTS, MEKK2 WT-MEK5, MEKK2 mut-MEK5) | Casp3 counter inactive | UBC13 conf 58
C=CCSc1nnc(NC(=O)c2cn(CC)c3nc(C)ccc3c2=O)s1	none
COC(=O)C1=C(C)N(Cc2ccccc2)C(=NCCc2cccnc2)N[C@H]1c1ccc(Br)cc1	UBC13 inh 48 (no result: MEKK3 PB1 HTS, MEKK2 WT-MEK5, MEKK2 mut-MEK5) | Casp3 counter inactive | UBC13 conf inactive
CCOC(=O)c1ccc(NC(=O)CCc2nc(-c3ccccc3Cl)no2)cc1	none
O=C(Nc1ccc(C(=O)NC2CCCCC2)cc1)c1cccnc1	none
CCC(C)(C)c1nnc(NC(=O)CCC2CCCCC2)s1	none (no result: MEKK3 PB1 HTS, MEKK2 WT-MEK5, MEKK2 mut-MEK5)
OCCNc1nc(Nc2cc(Cl)ccc2OC2CCCC2)nc(N2CCCC2)n1	UBC13 inh 52 | Casp3 counter inactive | UBC13 conf inactive
O=C(CSc1ccc(-c2ccco2)nn1)Nc1ccccc1	none
Cc1cc(C)n(-c2ccc(C(=O)Nc3ccc(C)c(S(=O)(=O)N4CCOCC4)c3)cc2)n1	none
COc1cccc(C(=O)Nc2cc(NC(=O)c3cccs3)ccc2C)c1	none
COc1ccccc1NS(=O)(=O)c1cccc(C(=O)NNC(=O)c2ccc(Cl)nc2)c1	UBC13 inh 45 (no result: MEKK3 PB1 HTS, MEKK2 WT-MEK5, MEKK2 mut-MEK5) | Casp3 counter inactive | UBC13 conf inactive

Assay outcomes: PubChem BioAssay, several laboratories
